DAX1 inh-1 – DAX1 (NR0B1) inhibitors on StAR promoter, primary screen, cell-based, luminescence, SF-1 (NR5A1), full-length DAX-1. HEK293T StAR-luciferase reporter, SF-1/DAX-1 repression relief. inhibition, % at 6.8 µM. hit rate 1.1% among 370,000. AID 652010, 2013;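 active = inhibition above the mean over all tested compounds plus 3 SD, cut at about 3.6% in these data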;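 note: 0% = DAX-1 cells with DMSO and 100% = cells lacking DAX-1 with DMSO; higher inhibition means more luminescence from relief of DAX-1 repression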
DAX1 inh-2 – DAX1 (NR0B1) inhibitors, primary screen, cell-based, HEK293, Gal4-DAX1, luciferase luminescence; Nuclear receptor subfamily 0 group B member 1 (Homo sapiens), P51843; HEK293 Gal4-DAX1 luciferase reporter; inhibition, % at 6.75 µM; hit rate 0.99% among 340,000; AID 504766, 2011;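 active = inhibition above the mean over all tested compounds plus 3 SD, cut at about 4.2% in these data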;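 note: 0% = DAX1-transfected cells with DMSO and 100% = empty-vector control cells with DMSO; inhibition shows as a rise in luminescence from relieved DAX1 repression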
hgDAF12 agonist – H. glycines DAF-12 receptor agonists, primary screen, cell-based, luminescence, HEK293, GAL4 fusion, UAS-luciferase; HEK293 GAL4-hgDAF12 UAS-luciferase reporter, agonist luminescence; normalized to butyrate control; Nuclear hormone receptor DAF-12 (Heterodera glycines), GAL4 fusion; hit rate 1.8% among 370,000; activation, % at 6.8 µM;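 active = activation above a cutoff set at the mean of all screened compounds plus 3 SD, cut at about 10% in these data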;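 note: 0% = DMSO wells and 100% = sodium butyrate wells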
AHR act – AHR activators, primary screen, cell-based, luminescence, luciferase reporter, human | Aryl hydrocarbon receptor (Homo sapiens), P35869 | activation, % at 5 µM | hit rate 2.5% among 320,000 | AHR-responsive luciferase reporter cells; in the data active = activation above about 47%;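 note: 0% = vehicle wells and 100% = reference agonist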
ssDAF12 agonist – S. stercoralis DAF-12 nuclear receptor activators, primary screen, cell-based, luminescence, HEK293, GRIP1 co-expression, lit1-tk-luc. HEK293 ssDAF-12/GRIP1 lit1-tk-luc reporter; % of 3 µM dafachronic acid response. activation, % at 6.8 µM. hit rate 1% among 370,000. AID 652126, 2013;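 active = activation above the mean over all tested compounds plus 3 SD, cut at about 0.9% in these data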;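 note: 0% = DMSO-only wells and 100% = 3 µM delta7-dafachronic acid wells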
hcDAF12 agonist – H. contortus DAF-12 nuclear receptor activators, primary screen, cell-based, luminescence, HEK293, lit1-tk-luc reporter; HEK293 hcDAF-12 lit1-tk-luc reporter; 0% DMSO, 100% Δ7-dafachronic acid; activation, % at 6.8 µM; hit rate 1.4% among 370,000; AID 652067, 2013;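 active = activation above the mean of all tested compounds plus 3 SD, cut at about 5.5% in these data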;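 note: 100% = response to 3 µM Δ7-dafachronic acid high control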
AHR act cf – AHR activators, confirmation, cell-based, luminescence, luciferase reporter, human. shares compounds with AHR act. human cells, AHR-responsive luciferase reporter. activation, % at 9 µM. hit rate 87% among 2,300. AID 2845, 2010; in the data active = activation above about 49%;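 note: HepG2 hepatoma cells carrying a DRE-driven firefly luciferase reporter; 0% = vehicle wells and 100% = reference agonist wells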
PXR act counter – human PXR activators, counter-screen for AHR activator project, cell-based, luciferase luminescence. cell-based PXR reporter. shares compounds with AHR act. hit rate 88% among 2,300. activation, % at 11.6 µM. AID 434939, 2010; in the data active = activation above about 11%;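 note: human hepatoma DPX-2 cells expressing full-length human PXR; 0% = DMSO and 100% = reference agonist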
Numbers without * were called inactive. Sampled rows, rich in hits. Any-hit rate of the full collection: about 5.7%.

How did O=C(Cc1cccc(NC(=O)C2CCN(C(=O)C3CCCC3)CC2)c1)Nc1cccc(C(=O)N2CCOCC2)c1 do in these assays?
DAX1 inh-1: 0; DAX1 inh-2: 0; hgDAF12 agonist: 5; ssDAF12 agonist: -1; hcDAF12 agonist: -1

Results for [O-][n+]1c2ccccc2c2n1CCN=C2c1ccc(Cl)cc1 ?
DAX1 inh-1: 0; DAX1 inh-2: 2; hgDAF12 agonist: 4; AHR act: 102*; ssDAF12 agonist: 0; hcDAF12 agonist: 5; AHR act cf: 115*; PXR act counter: 12*

How did Nc1nc(-c2ccccc2)c(-c2ccccc2)o1 do in these assays?
DAX1 inh-1: 0; DAX1 inh-2: -2; hgDAF12 agonist: 0; AHR act: 2; ssDAF12 agonist: -2; hcDAF12 agonist: -1

How did Cc1cc(C)c2oc(-c3cccc(N)c3)nc2c1 do in these assays?
DAX1 inh-1: 1; DAX1 inh-2: 3; hgDAF12 agonist: 10; AHR act: 79*; ssDAF12 agonist: 0; hcDAF12 agonist: 3; AHR act cf: 128*; PXR act counter: 15*

How did C[C@H]1[C@H](c2ccccc2)Oc2cccc(NCCc3ccccc3)c2S(=O)(=O)N1Cc1cccc(Cl)c1 do in these assays?
DAX1 inh-1: 0; hgDAF12 agonist: -1; ssDAF12 agonist: 0; hcDAF12 agonist: 0

How did COC(=O)[C@]12C[C@H](CC(=O)NCC34CC5CC(CC(C5)C3)C4)C(=O)N(CCC3=CCCCC3)C1=C[C@H](C(C)(C)C)O[C@@H]2C do in these assays?
DAX1 inh-1: 0; hgDAF12 agonist: 1; ssDAF12 agonist: -1; hcDAF12 agonist: 1

How did O=C(COc1ccccc1)NC1=NCCS1 do in these assays?
DAX1 inh-1: 0; DAX1 inh-2: 2; hgDAF12 agonist: 1; AHR act: 1; ssDAF12 agonist: -1; hcDAF12 agonist: 2

Results for CC(=O)Nc1cccc(OCC(=O)Nc2ccc(F)cc2)c1 ?
DAX1 inh-1: 0; DAX1 inh-2: -1; hgDAF12 agonist: 3; AHR act: 85*; ssDAF12 agonist: -1; hcDAF12 agonist: -1; AHR act cf: 76*

How did NNC(=O)C(Cc1cnc[nH]1)NC(=O)OCc1ccccc1 (stereo unspecified) do in these assays?
DAX1 inh-1: 0; DAX1 inh-2: 0; hgDAF12 agonist: -1; AHR act: 2; ssDAF12 agonist: -1; hcDAF12 agonist: 1

How did COc1ccccc1NC(=O)COC(=O)c1ccccc1OCC(=O)Nc1ccc(SC(F)F)cc1 do in these assays?
DAX1 inh-1: 0; DAX1 inh-2: -1; hgDAF12 agonist: -3; AHR act: -3; ssDAF12 agonist: -1; hcDAF12 agonist: -3

Results for C=CCc1c(C)nc(SC)nc1Nc1ccc(C(C)=O)cc1 ?
DAX1 inh-1: -1; DAX1 inh-2: -1; hgDAF12 agonist: 0; AHR act: 83*; ssDAF12 agonist: -1; hcDAF12 agonist: -1; AHR act cf: 73*; PXR act counter: 120*

Results for Cc1cc2n(n1)C(c1ccc3c(c1)OCO3)Nc1ccccc1-2 (stereo unspecified) ?
DAX1 inh-1: 0; DAX1 inh-2: 1; hgDAF12 agonist: 2; AHR act: 96*; ssDAF12 agonist: -1; hcDAF12 agonist: 0; AHR act cf: 91*; PXR act counter: 42*

What do the screens show for `COc1ccc(Nc2nc(N)nc(CSc3nnc(N)s3)n2)cc1`?
DAX1 inh-1: 1; DAX1 inh-2: 1; hgDAF12 agonist: 4; AHR act: 112*; ssDAF12 agonist: 0; hcDAF12 agonist: 2; AHR act cf: 110*; PXR act counter: 15*

How did COc1cccc(NC(=O)C2(C)CCCN2C(=O)C(C)C)c1OC (stereo unspecified) do in these assays?
DAX1 inh-1: 1; hgDAF12 agonist: -3; ssDAF12 agonist: -1; hcDAF12 agonist: 0

What do the screens show for `O=C(Nc1cc(Cl)cc(Cl)c1)c1cccc(OC(F)F)c1`?
DAX1 inh-1: -2; DAX1 inh-2: 0; hgDAF12 agonist: -1; AHR act: 81*; ssDAF12 agonist: -2; hcDAF12 agonist: -1; AHR act cf: 94*; PXR act counter: 44*

Results for CCc1ccc(/C=N/NC(=O)c2c[nH]c3ccccc23)s1 ?
DAX1 inh-1: 2; DAX1 inh-2: 0; hgDAF12 agonist: 7; AHR act: 85*; ssDAF12 agonist: 0; hcDAF12 agonist: 4; AHR act cf: 39; PXR act counter: 42*

What do the screens show for `CN(c1ccccc1)c1nc(-n2ccnc2)nc(-n2ccnc2)n1`?
DAX1 inh-1: -1; DAX1 inh-2: -1; hgDAF12 agonist: 1; AHR act: 92*; ssDAF12 agonist: -1; hcDAF12 agonist: 1; AHR act cf: 106*; PXR act counter: 29*

How did COCCOC(=O)C1=C(C)NC(=O)NC1c1ccc(-c2cc(Cl)ccc2Cl)o1 (stereo unspecified) do in these assays?
DAX1 inh-1: -1; hgDAF12 agonist: -1; AHR act: 2; ssDAF12 agonist: -1; hcDAF12 agonist: -3

What do the screens show for `COc1ccc(-c2cc3nnc(-c4ccccc4)nc3s2)cc1`?
DAX1 inh-1: 0; DAX1 inh-2: 2; hgDAF12 agonist: 2; AHR act: 3; ssDAF12 agonist: -1; hcDAF12 agonist: 0

How did C/C(=N\Nc1ccc([N+](=O)[O-])cc1)c1cc2ccccc2o1 do in these assays?
DAX1 inh-1: 0; DAX1 inh-2: 0; hgDAF12 agonist: 4; AHR act: 81*; ssDAF12 agonist: -1; hcDAF12 agonist: 6.4*; AHR act cf: 128*; PXR act counter: 15*

High-throughput results (PubChem)
